This note sets out measurements from PubChem BioAssay AID624331 (National Center for Advancing Translational Sciences (NCATS), 2012).

Inconclusive results are not listed. Where a call stands in place of a potency, no number is given. Calls of active or inactive are those of the source. Calls follow the shape of the dose curve; as a rule, active = well fitted activation curve with a large enough effect; inconclusive = small, poorly fitted or top-dose-only effect; inactive = no such curve, though single readings can be large or run the other way.
Potency is read from the fitted curve at half-maximal effect.

This assay in a line: qHTS assay for re-activators of p53 using a Luc reporter: Hit Validation with no p53 Expressed. The conditions noted are these: p53-null cells, luciferase reporter counter-screen; series mostly up to 46.1 µM. From the text: The p53 tumor suppressor plays a key role in suppression of tumorigenesis and in human carcinogenesis. It is frequently found inactivated in human cancers, mainly by point mutation. These point mutations are found in a wide variety of human cancers and a majority of them affect the DNA binding domain of the protein. The point mutations either alter native p53 conformation or abolish DNA contact. Additionally, cancer cells with p53 mutations are more resistant to chemo-radiation therapies.
This counter screen was run against the hits identified from the primary screen. It uses a cell line that was not transfected with p53. Compounds that show activity in this counter screen show unspecific activation of the assay system and are excluded from further consideration.
NIH Chemical Genomics Center [NCGC]
NIH Molecular Libraries Probe Production Centers Network [MLPCN]
Assay Provider (PI): Yi Sung, University of Michigan at Ann Arbor
5ul of 1000 cells per well are dispensed in all wells except column 4, into white solid-bottom TC-treated Kalypsys plates. The cells are kept in Opti-MEM and supplemented with 10% FBS and dispensed using a Multidrop (Thermo). Then using the Kalypsys pin-tool, 23nl of compounds are pinned. The compounds are starting concentration at 10mM, with 1:5 dilution, 4 points, and the control compound nocodazole is pinned in column 1 at 25mM, 1:3 dilution, in duplicate, 25mM nocodazole is pinned in column 2. Please note, all concentrations are working concentrations. 5ul of 1pM purified luciferase enzyme is dispensed using the Kalypsys dispenser in column 4. Plates are incubated for 24 hrs at 37 deg C, 5% CO2, and 95% humidity. Then 4ul of the detection reagent Amplite (ABD Bioquest) is added using the Kalypsys dispenser. Plates are incubated for 10 min at ambient room temperature and are then read on the ViewLux (Perkin Elmer) using a clear filter for a luminescent read-out.
For `O=C(/C=C/c1cccs1)Nc1ccc(Br)cn1`, the Potency result was “inactive”.
As for `COc1ccc(-n2cnc3cc(C(=O)N4CCOCC4)ccc32)cc1`, the Potency result was “inactive”.
Turning to `COc1ccccc1N=Nc1[nH]c2ccc(C)cc2c1O`, the Potency entry is “inactive”.
`O=c1[nH]c(N/N=C/c2ccc(O)cc2)nc2ccccc12`: the Potency result is “inactive”.
Take `O=c1cc(-c2ccc3c(c2)OCCO3)oc2ccc(Cl)cc12`: the Potency result is “inactive”.
Under `O=C(CC(=O)c1ccccc1O)c1cccc(F)c1` stands “inactive”.
`COC(=O)CSc1nc2cc3c(cc2cc1C#N)OCO3`: the Potency result is “inactive”.
The value for `Cc1ncsc1C(=O)Nc1nc2c(s1)CCCC2` was “inactive”; that for `CCOc1ccc(-n2c(SCc3nc(-c4cccs4)no3)nnc2-c2ccncc2)cc1` was “inactive”.
For the compound `CC(C)(C)NC(=O)C(c1ccc(Cl)cc1)N(CCO)C(=O)c1snc(C(N)=O)c1N` (stereo not given), the Potency entry is “inactive”.
Under `CC(C)(C)c1nnc(SCC(=O)c2ccccc2)n(N)c1=O` stands “inactive”; under `C/C(=N/NC(=O)c1ccc2c(c1)OCO2)c1ccc(NC(=O)C(F)(F)F)cc1`, “inactive”.
Regarding `CCN1CCN(CC(=O)Nc2nc3ccc(C)cc3s2)CC1`, the Potency result was “inactive”.
For the compound `COc1ccccc1C(=O)NC(=S)NNC(=O)c1sc2ccccc2c1Cl`, the Potency result was “inactive”.
As to `CC(=O)c1c(C)[nH]c(C(=O)OCC(=O)c2ccc(C)s2)c1C`, the Potency entry is “inactive”.
Under `O=C(COc1ccccc1[N+](=O)[O-])N/N=C/c1cccc(OC(=O)c2ccc3c(c2)OCO3)c1` stands “inactive”; under `CCOC(=O)c1[nH]nc(C(=O)c2ccc(Br)cc2)c1O`, “inactive”.
For `C=C[C@@H]1c2cc(C)ccc2N(S(=O)(=O)c2ccc(C)cc2)[C@H](c2ccccc2C(F)(F)F)C1(C#N)C#N`, the Potency result was “inactive”.
As to `COc1cc(C(=O)N/N=C(\c2ccccc2)c2ccccn2)cc(OC)c1OC`, the Potency entry was “inactive”.
Under `Cc1ccc(C(=O)Nc2cnc3sc(C)nn3c2=O)cc1` stands “inactive”; under `O=C(NC12CC3CC(CC(C3)C1)C2)c1ccc(-c2cccc(Cl)c2)o1`, “inactive”; under `COc1ccc(C(=O)N=c2nc3ccccn3s2)cc1`, “inactive”.
With `CCc1ccc2[nH]c(=O)c(CN(CCN(CC)CC)C(=O)NC3CCCCC3)cc2c1`, the Potency result was “inactive”.
Under `Cc1cc2[nH]c3ccccc3c2c(C)n1` stands “inactive”.
In the case of `COCC(C)NC(=O)C1CC(=O)N(c2ccc(C)cc2)C1` (stereo not given), the Potency entry is “inactive”.
`Cc1ccc(C)n1-c1cccc(NC(=O)c2ccccc2)c1`: the Potency entry was “inactive”.
Consider `Cc1cccc(-n2c(O)c(C=Nc3ccccc3N)c(=O)[nH]c2=O)c1`, for which the Potency result is “inactive”.
Turning to `CCCCC(=O)Nc1cccc(NC(=S)NC(=O)Cc2ccccc2)c1`, the Potency result was “inactive”.
Turning to `COc1nnc(-c2ccc(C)c(S(=O)(=O)N(C)C)c2)c2ccccc12`, the Potency entry is “inactive”.
In the case of `CC(=O)NC1=C(Nc2ccc(N(C)C)cc2)C(=O)c2ccccc2C1=O`, the Potency result was “inactive”.
Turning to `Cc1c(/C(O)=C2/C(=O)C(=O)N(CCN3CCOCC3)C2c2cccs2)cnn1-c1ccccc1` (stereo not given), the Potency result was “inactive”.
On to `N#CC(Cc1ccccc1)(Cc1ccccc1)C(=O)NN`, for which the Potency is 29.1 µM (active).
In the case of `C#CCn1c(=NC(=O)c2cccs2)sc2cccc(OCC)c21`, the Potency result was “inactive”.
For the compound `COc1ccc(C2=NN(C(C#N)c3ccc(OC)cc3)C(c3ccccc3)C2)cc1` (stereo not given), the Potency entry is “inactive”.
The value for `Cc1cc(NC(c2cccnc2)c2ccc3cccnc3c2O)no1` (stereo not given) was “inactive”; that for `O=C(COc1ccccc1Cl)Nc1ccc(Cl)cn1` was “inactive”; that for `Cc1ccc(NC2=C(Cl)C(=O)c3ccccc3C2=O)cc1` was “inactive”.
As to `CN(/N=C/c1ccc2c(c1)OCO2)c1ccccc1`, the Potency entry is “inactive”.
The value for `CCN(CC)c1ccc(CNc2ccc(Br)cn2)cc1` was “inactive”; that for `Cc1ccnc(NC(=O)c2sc3cc(Cl)ccc3c2Cl)c1` was “inactive”.
